Assay results from PubChem BioAssay (Tox21).
Results filed as inconclusive are left out. Active and inactive are the calls of the source. Unless noted, the call rests on the fitted dose curve; in most records, active means well fitted curve in the direction sought with a large enough effect in the repeat runs; inconclusive means weak or mixed curves; inactive means no such curve, though single readings can be large; an effect the other way counts as inactive or inconclusive.

Legend:
[1] = biological target: Nuclear receptor subfamily 1 group I member 3 (Homo sapiens) (UniProt Q14994); test: qHTS assay to identify small molecule antagonists of the constitutive androstane receptor (CAR) signaling pathway (AID 1224838);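 further: HepG2 cells stably expressing hCAR with CYP2B6 luciferase reporter stimulated by CITCO; nearly all actives have a fitted effect of over 40% in size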
Method in brief: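 Antagonism measured as luciferase signal (ONE-Glo, 30 min, room temperature) in CAR-stimulated cells: HepG2-CYP2B6-hCAR double-stable line exposed 24 hr at 37 C to compound in a 15-point series plus 50 nM CITCO.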

[2] = biological target: Nuclear receptor subfamily 1 group I member 3 (Homo sapiens) (UniProt Q14994); test: qHTS assay to identify small molecule agonists of the constitutive androstane receptor (CAR) signaling pathway (AID 1224839);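 further: HepG2 cells stably carrying human CAR and a CYP2B6 luciferase reporter; series mostly up to about 92 µM; nearly all actives have a fitted effect of over 15% in size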
Method in brief: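 Stable hCAR/CYP2B6-2.2kb HepG2 line in DMEM with 10% FBS; compounds (15 concentrations) and 0.75 uM PK11195 final, 24 h at 37 C/5% CO2, then ONE-Glo luminescence after 30 min.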

[3] = biological target: Thyrotropin receptor (Homo sapiens) (UniProt P16473); test: qHTS assay to identify small molecule agonists of the thyroid stimulating hormone receptor (TSHR) signaling pathway (AID 1224843; calls by dose curve; further: nearly all actives have a fitted effect of over 45% in size)
Method in brief: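 Agonist activity read as cAMP rise via d2/cryptate HTRF competition, 1 h room-temperature detection, in HEK293 cells expressing TSHR. Fifteen-point titrations, each run in triplicate, with a 30 min room-temperature incubation beforehand.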

[4] = qHTS assay to identify small molecule agonists of the hypoxia (HIF-1) signaling pathway - cell viability counter screen (AID 1224844; calls by dose curve; further: nearly all actives have a fitted effect of over 50% in size)
Method in brief: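 Cytotoxicity measured by CellTiter-Glo ATP luminescence in the wells also read for beta-lactamase signal. Cells were HRE-bla ME-180 (2,000/well, 0.5% dialyzed FBS), exposed to compounds for 17 h at 37C.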

[5] = qHTS assay to identify small molecule agonists of the hypoxia (HIF-1) signaling pathway (AID 1224846; active means well fitted activation curve with a large enough effect in the signal ratio in the repeat runs, not every such curve was filed as active; the % refers to the signal ratio)
Method in brief: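 Compounds added to ME-180 cells carrying hypoxia-response-element beta-lactamase reporter (0.5% dialyzed FBS, 5 h preplating), 17 h at 37C; agonist activity detected by CCF4-AM B/G FRET read-out.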

[6] = qHTS assay to identify small molecule agonists of H2AX - cell viability counter screen (AID 1224847; calls by dose curve; further: top concentration of the series differs between compounds; nearly all actives have a fitted effect of over 30% in size)
Method in brief: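 Viability of CHO-K1 (wild type) cells after 3 hr compound exposure was measured by CellTiter-Glo luminescence.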

[7] = qHTS RealTime-Glo MT Cell Viability Assay in HepG2 cells - 24 hour (AID 1224867); further: nearly all actives have a fitted effect of over 50% in size
Method in brief: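 qHTS, HepG2, 600 cells/well, RealTime-Glo (NanoLuc + prosubstrate) added with cells; 5 h preincubation; DMSO compound addition; 37 C; luminescence at 0/8/16/24/32/40 h.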

[8] = qHTS RealTime-Glo MT Cell Viability Assay in HEK293 cells - 32 hour (AID 1224868); further: top concentration of the series differs between compounds; nearly all actives have a fitted effect of over 50% in size
Method in brief: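 Assay medium contained NanoLuc luciferase plus cell-permeant prosubstrate, added with HEK293 cells at 600 cells/well. After 5 h at 37 C/5% CO2 compounds were added; plates stayed at 37 C for 40 h with serial luminescence reads.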

[9] = A CellTox Green Cytotoxicity Assay to monitor cytotoxicity in HEK293 cells - 0 hour (AID 1224869); further: nearly all actives have a fitted effect of over 50% in size
Method in brief: (§1)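 Fluorescence from a DNA-binding dye excluded by viable cells was measured repeatedly in the same HEK293 wells (600 cells/well) during continuous compound exposure at 37 C. Each assay gives one read point: 0, 8, 16, 24, 32 or 40 h.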

[10] = qHTS RealTime-Glo MT Cell Viability Assay in HepG2 cells - 40 hour (AID 1224870); further: nearly all actives have a fitted effect of over 50% in size
Method in brief: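 Real-time viability: cells seeded at 600 per well together with NanoLuc and cell-permeant prosubstrate, compounds added after 5 h incubation. Luminescence tracked at 0, 8, 16, 24, 32 and 40 h of exposure.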

[11] = A CellTox Green Cytotoxicity Assay to monitor cytotoxicity in HEK293 cells - 40 hour (AID 1224871); further: nearly all actives have a fitted effect of over 45% in size
Method in brief: as §1

[12] = biological target: Luciferin 4-monooxygenase (Photinus pyralis) (UniProt P08659); test: qHTS assay to identify small molecule inhibitors of firefly luciferase (AID 1224835); further: series mostly up to about 120 µM; nearly all actives have a fitted effect of over 25% in size
Method in brief: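 Inhibition of purified Photinus luciferase is measured by luminescence. Substrate levels (D-luciferin, ATP) sit at their KM values. Each compound is tested in a concentration series.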

[13] = qHTS assay to identify small molecule agonists of the constitutive androstane receptor (CAR) signaling pathway - cell viability counter screen (AID 1224836); further: series mostly up to about 92 µM; nearly all actives have a fitted effect of over 45% in size
Method in brief: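 Fluorescence from CellTiter-Fluor indicates live cells after 23 h exposure. The human hepatoma line expresses hCAR and a CYP2B6-2.2kb reporter. Incubation medium contains 0.75 uM PK11195 (final).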

[14] = qHTS assay to identify small molecule antagonists of the constitutive androstane receptor (CAR) signaling pathway - cell viability counter screen (AID 1224837); further: series mostly up to about 92 µM; nearly all actives have a fitted effect of over 45% in size
Method in brief: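 Cytotoxicity counter-screen: CellTiter-Fluor fluorescence after 23 h compound exposure (15-point qHTS) in double-stable HepG2-CYP2B6-hCAR cells, with 50 nM CITCO added.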

[15] = qHTS assay to identify small molecule agonists of H2AX (AID 1224845; active means well fitted activation curve with a large enough effect in the signal ratio in the repeat runs, not every such curve was filed as active; the % refers to the signal ratio)
Method in brief: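 Phospho-H2AX Ser139 measured by HTRF (ex 320 nm; em 665 and 620 nm) after 24 hr antibody incubation. Compounds, 15 concentrations, 0.76% DMSO, were applied to CHO-K1 cells for 3hr at 37C before lysis.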

[16] = qHTS assay to identify small molecule antagonists of the estrogen related receptor signaling pathway with the pleiotropic PPARgamma coactivator (PGC) from Tox21 10K library - cell viability counter screen (AID 1224840; active means well fitted cell-killing curve with a large enough effect in the repeat runs, not every such curve was filed as active; further: nearly all actives have a fitted effect of over 40% in size)
Method in brief: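 Counter-screen for cytotoxicity: after 17.5 h compound exposure at 37 C, CellTiter-Fluor reagent added to PGC/ERR cells for 30 min and fluorescence read. Cells were seeded at 2,000 per well 6 h before dosing.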

[17] = qHTS assay to identify small molecule antagonists of the estrogen related receptor signaling pathway with the pleiotropic PPARgamma coactivator (PGC) from Tox21 10K library (AID 1224841; call rule not given here)
Method in brief: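 Luminescence (One-Glo, 30 min at room temperature) after 18 h compound treatment at 37 C of PGC/ERR reporter cells plated at 2,000 cells/well and settled 6 h beforehand.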

[18] = qHTS assay to identify small molecule agonists of the estrogen related receptor signaling pathway with the pleiotropic PPARgamma coactivator (PGC) from Tox21 10K library (AID 1224842); further: nearly all actives have a fitted effect of over 15% in size
Method in brief: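 Luminescence from One-Glo (30 min, room temperature) measured after PGC/ERR cells had 18 h at 37 C with pinned compound (23 nL in DMSO). Cells had been seeded at 2,000 per well and pre-incubated 6 h.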

[19] = qHTS assay to identify small molecule antagonists of the estrogen related receptor (ERR) signaling pathway from Tox21 library (AID 1224848); further: nearly all actives have a fitted effect of over 50% in size
Method in brief: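 Luciferase luminescence (ONE-Glo, 30 min room temperature) was the read-out. Cells of the NTP-supplied ERR line, 2,000 per well, were given 6 h at 37 C before compound addition in DMSO and 18 h exposure at 37 C.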

[20] = qHTS assay to identify small molecule agonists of the estrogen related receptor (ERR) signaling pathway from Tox21 library (AID 1224849; calls by dose curve; further: nearly all actives have a fitted effect of over 15% in size)
Method in brief: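 Luminescent agonist read-out (One-Glo, 30-minute room-temperature incubation) following 18-hour compound treatment at 37 C of the ERR cell line, which had been plated 6 hours before dosing.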

Measured: Potency

Sequence of Nuclear receptor subfamily 1 group I member 3 (Homo sapiens) (Q14994 whole entry, looked up): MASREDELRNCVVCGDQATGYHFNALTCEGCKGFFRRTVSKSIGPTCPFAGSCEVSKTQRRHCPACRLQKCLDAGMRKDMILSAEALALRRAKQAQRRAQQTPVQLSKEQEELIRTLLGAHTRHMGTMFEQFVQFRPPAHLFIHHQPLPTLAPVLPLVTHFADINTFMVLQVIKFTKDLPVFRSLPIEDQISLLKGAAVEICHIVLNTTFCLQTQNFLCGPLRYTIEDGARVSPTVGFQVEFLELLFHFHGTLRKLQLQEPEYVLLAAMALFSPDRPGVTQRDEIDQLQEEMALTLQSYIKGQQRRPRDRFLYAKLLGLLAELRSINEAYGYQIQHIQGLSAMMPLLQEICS
Sequence of Thyrotropin receptor (Homo sapiens) (P16473 whole entry, looked up): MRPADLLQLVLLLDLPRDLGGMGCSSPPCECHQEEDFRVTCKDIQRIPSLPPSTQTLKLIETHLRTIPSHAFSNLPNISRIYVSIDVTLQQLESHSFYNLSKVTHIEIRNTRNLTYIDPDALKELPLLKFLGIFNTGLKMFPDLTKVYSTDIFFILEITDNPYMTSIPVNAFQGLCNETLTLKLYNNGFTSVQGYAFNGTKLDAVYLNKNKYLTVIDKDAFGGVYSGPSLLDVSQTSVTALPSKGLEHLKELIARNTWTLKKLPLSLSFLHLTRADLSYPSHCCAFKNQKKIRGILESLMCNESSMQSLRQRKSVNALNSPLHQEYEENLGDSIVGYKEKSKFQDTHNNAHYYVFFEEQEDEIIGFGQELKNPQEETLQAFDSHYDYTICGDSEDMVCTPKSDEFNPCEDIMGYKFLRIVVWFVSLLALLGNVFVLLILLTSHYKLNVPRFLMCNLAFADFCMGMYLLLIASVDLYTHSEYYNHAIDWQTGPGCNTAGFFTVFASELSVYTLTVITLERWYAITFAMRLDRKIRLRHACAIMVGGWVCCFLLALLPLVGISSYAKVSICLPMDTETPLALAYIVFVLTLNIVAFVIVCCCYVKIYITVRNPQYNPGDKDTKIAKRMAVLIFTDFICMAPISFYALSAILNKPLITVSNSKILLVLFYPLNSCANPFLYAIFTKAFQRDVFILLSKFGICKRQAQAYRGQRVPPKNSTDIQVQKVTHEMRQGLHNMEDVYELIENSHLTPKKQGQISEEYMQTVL
Sequence of Luciferin 4-monooxygenase (Photinus pyralis) (P08659 whole entry, looked up): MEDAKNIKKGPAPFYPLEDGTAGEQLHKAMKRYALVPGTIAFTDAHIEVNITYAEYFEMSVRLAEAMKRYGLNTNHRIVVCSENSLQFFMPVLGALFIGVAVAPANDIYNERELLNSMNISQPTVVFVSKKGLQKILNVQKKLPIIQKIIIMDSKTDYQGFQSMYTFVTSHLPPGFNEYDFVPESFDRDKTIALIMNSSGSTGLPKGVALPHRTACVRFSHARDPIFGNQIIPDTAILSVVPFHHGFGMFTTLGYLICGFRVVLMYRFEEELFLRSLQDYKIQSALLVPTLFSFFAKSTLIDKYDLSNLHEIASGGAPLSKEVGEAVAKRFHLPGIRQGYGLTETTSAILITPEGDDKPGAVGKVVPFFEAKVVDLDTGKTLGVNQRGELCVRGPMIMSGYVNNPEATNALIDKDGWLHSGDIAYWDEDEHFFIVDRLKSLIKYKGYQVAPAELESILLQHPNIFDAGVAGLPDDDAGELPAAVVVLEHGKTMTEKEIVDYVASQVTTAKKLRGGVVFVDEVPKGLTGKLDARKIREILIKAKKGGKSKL

CC1=NN(c2cc(S(=O)(=O)O)ccc2Cl)C(=O)C1N=Nc1ccccc1 (centres undefined)
inactive: [1] | [2] | [3] | [4] | [5] | [6] | [7] | [8] | [9] | [10] | [11]

CCC1C(=O)OCC1Cc1cncn1C (centres undefined)
inactive: [12] | [13] | [14] | [3] | [15] | [6] | [7] | [8] | [9] | [10] | [11]

Cc1c(N)c(=O)n(-c2ccccc2)n1C
inactive: [13] | [14] | [16] | [3] | [4] | [15] | [7] | [8] | [9] | [10] | [11]

C=CC(=O)OCCCl
inactive: [12] | [13] | [14] | [4] | [15] | [5] | [7] | [8] | [9] | [10] | [11]

NO
inactive: [13] | [14] | [3] | [4] | [15] | [5] | [6] | [7] | [8] | [10] | [11]

c1coc(CNc2ncnc3nc[nH]c23)c1
inactive: [12] | [16] | [3] | [4] | [15] | [5] | [7] | [8] | [10] | [11]

CCOC(=O)COc1cc(-n2ncc(C(F)(F)F)c(C)c2=O)c(F)cc1Cl
inactive: [13] | [14] | [2] | [16] | [4] | [15] | [5] | [6] | [7] | [8] | [10] | [11]

CN(C)CCCCCCN(C)C
inactive: [13] | [14] | [1] | [2] | [16] | [17] | [18] | [3] | [4] | [15] | [5] | [6] | [19] | [20] | [7] | [8] | [9] | [10] | [11]

C[C@H]1[C@H](NC(=O)/C(=N/OC(C)(C)C(=O)O)c2csc(N)n2)C(=O)N1S(=O)(=O)O (stereo in doubt)
inactive: [13] | [14] | [1] | [2] | [16] | [3] | [4] | [15] | [6] | [7] | [8] | [10] | [11]
